Results as given in PubChem BioAssay AID1159580 (chemical genetic matrix, 2015).
The whole screen tested about 5,500 compounds, of which about 2,000 (36%) were called active. Inconclusive results (about 18%) are left out. Rule as the data show it: active = normalized growth mostly below about 0.91 (no sharp cut-off); inconclusive = no clear call, values can overlap the other calls; inactive = mostly above about 0.92. The list shows a part of the results.

Assay: chemical genetic growth profiling, strain panel (AID 1159580);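 also: tested at 20 µM; growth read once vehicle control cultures reached saturation at 30 °C; 1 = growth at the plate median or of vehicle wells; lower values mean less growth of the strain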
Details: growth OD

Measured: normalized growth

Cc1onc(-c2ccccc2)c1C(=O)NC1C(=O)N2[C@@H]1SC(C)(C)[C@@H]2C(=O)O (some centres not stated)
inactive: S. cerevisiae deletion strains, locus YJR075W, strain HOC1, hits give low values 1.02 | S. cerevisiae deletion strains, locus YKL009W, strain mrt4, hits give low values 1.01 | S. cerevisiae deletion strains, locus YKL068W, hits give low values 1.01 | S. cerevisiae deletion strains, locus YKL085W, strain MDH1 (second series), hits give low values 1.01 | S. cerevisiae deletion strains, locus YKL085W, strain MDH1, hits give low values 1.01 | S. cerevisiae deletion strains, locus YKL160W, strain elf1, hits give low values 1.06 | S. cerevisiae deletion strains, locus YKL190W, strain CNB1, hits give low values 1.01 | S. cerevisiae deletion strains, locus YKR001C, strain vps1, hits give low values 1.01 | S. cerevisiae deletion strains, locus YKR026C, strain gcn3, hits give low values 1.02 | S. cerevisiae deletion strains, locus YKR091W, strain srl3, hits give low values 1.01 | S. cerevisiae deletion strains, locus YLL001W, strain dnm1, hits give low values 1.02 | S. cerevisiae deletion strains, locus YLL026W, hits give low values 1.01 | S. cerevisiae deletion strains, locus YLL041C, strain sdh2, hits give low values 1.01 | S. cerevisiae deletion strains, locus YLR027C, strain aat2, hits give low values 1.01 | S. cerevisiae deletion strains, locus YLR039C, strain RIC1, hits give low values 1.01 | S. cerevisiae deletion strains, locus YLR058C, strain SHM2, hits give low values 1.01 | S. cerevisiae deletion strains, locus YLR102C, strain apc9, hits give low values 1 | S. cerevisiae deletion strains, locus YLR113W, strain HOG1, hits give low values 0.975 | S. cerevisiae deletion strains, locus YLR221C, strain rsa3, hits give low values 1.03 | S. cerevisiae deletion strains, locus YLR258W, strain gsy2, hits give low values 1.02 | S. cerevisiae deletion strains, locus YLR262C, strain YPT6 (second series), hits give low values 1.05 | S. cerevisiae deletion strains, locus YLR262C, strain YPT6, hits give low values 1.04 | S. cerevisiae deletion strains, locus YLR268W, strain sec22, hits give low values 1.05 | S. cerevisiae deletion strains, locus YLR320W, strain mms22, hits give low values 1.04 | S. cerevisiae deletion strains, locus YLR330W, strain CHS5, hits give low values 1.01 | S. cerevisiae deletion strains, locus YLR342W, strain FKS1 (second series), hits give low values 1.01 | S. cerevisiae deletion strains, locus YLR342W, strain FKS1, hits give low values 1.02 | S. cerevisiae deletion strains, locus YLR357W, strain rsc2, hits give low values 1.09 | S. cerevisiae deletion strains, locus YLR370C, strain arc18, hits give low values 1.02 | S. cerevisiae deletion strains, locus YLR371W, strain rom2, hits give low values 1.01 | S. cerevisiae deletion strains, locus YLR384C, strain iki3, hits give low values 1.03 | S. cerevisiae deletion strains, locus YLR418C, strain cdc73, hits give low values 0.998 | S. cerevisiae deletion strains, locus YML016C, strain PPZ1, hits give low values 1.01 | S. cerevisiae deletion strains, locus YML032C, strain rad52, hits give low values 1.03 | S. cerevisiae deletion strains, locus YML120C, strain ndi1, hits give low values 1.02 | S. cerevisiae deletion strains, locus YML124C, strain tub3, hits give low values 1.01 | S. cerevisiae deletion strains, locus YMR058W, strain fet3, hits give low values 1.01 | S. cerevisiae deletion strains, locus YMR078C, strain ctf18, hits give low values 1.01 | S. cerevisiae deletion strains, locus YMR125W, strain sto1, hits give low values 1.02 | S. cerevisiae deletion strains, locus YMR129W, hits give low values 1.01 | S. cerevisiae deletion strains, locus YMR205C, strain PFK2, hits give low values 1.05 | S. cerevisiae deletion strains, locus YMR223W, strain ubp8, hits give low values 0.975 | S. cerevisiae deletion strains, locus YMR231W, strain pep5, hits give low values 1.02 | S. cerevisiae deletion strains, locus YMR263W, strain SAP30, hits give low values 1.01 | S. cerevisiae deletion strains, locus YMR307W, strain GAS1, hits give low values 0.981 | S. cerevisiae deletion strains, locus YNL067W, strain RPL9B, hits give low values 1.02 | S. cerevisiae deletion strains, locus YNL071W, strain lat1, hits give low values 1.01 | S. cerevisiae deletion strains, locus YNL128W, strain TEP1, hits give low values 1 | S. cerevisiae deletion strains, locus YNL153C, strain GIM3, hits give low values 1.01 | S. cerevisiae deletion strains, locus YNL183C, strain NPR1, hits give low values 0.946 | S. cerevisiae deletion strains, locus YNL209W, strain ssb2, hits give low values 1.01 | S. cerevisiae deletion strains, locus YNL233W, strain BNI4, hits give low values 1 | S. cerevisiae deletion strains, locus YNL248C, strain rpa49, hits give low values 1.01 | S. cerevisiae deletion strains, locus YNL250W, strain rad50, hits give low values 1.01 | S. cerevisiae deletion strains, locus YNL271C, strain bni1, hits give low values 1.01 | S. cerevisiae deletion strains, locus YNL298W, strain CLA4, hits give low values 1.02 | S. cerevisiae deletion strains, locus YNL307C, strain MCK1, hits give low values 1.01 | S. cerevisiae deletion strains, locus YNL322C, strain KRE1 (second series), hits give low values 1.03 | S. cerevisiae deletion strains, locus YNL322C, strain KRE1, hits give low values 1 | S. cerevisiae deletion strains, locus YNR049C, strain mso1, hits give low values 1.02 | S. cerevisiae deletion strains, locus YNR052C, strain pop2, hits give low values 1 | S. cerevisiae deletion strains, locus YOL006C, strain TOP1, hits give low values 1.02 | S. cerevisiae deletion strains, locus YOL012C, strain htz1 0.833 | S. cerevisiae deletion strains, locus YOL147C, strain pex11, hits give low values 1.01 | S. cerevisiae deletion strains, locus YOR001W, strain rrp6, hits give low values 0.971 | S. cerevisiae deletion strains, locus YOR061W, strain CKA2, hits give low values 1.01 | S. cerevisiae deletion strains, locus YOR069W, strain VPS5, hits give low values 1.01 | S. cerevisiae deletion strains, locus YOR070C, strain gyp1, hits give low values 1.02 | S. cerevisiae deletion strains, locus YOR080W, strain dia2, hits give low values 1.02 | S. cerevisiae deletion strains, locus YOR083W, strain WHI5, hits give low values 1.04 | S. cerevisiae deletion strains, locus YOR106W, strain vam3, hits give low values 1.03 | S. cerevisiae deletion strains, locus YOR136W, strain idh2, hits give low values 0.992 | S. cerevisiae deletion strains, locus YOR144C, strain elg1, hits give low values 1.01 | S. cerevisiae deletion strains, locus YOR184W, strain ser1, hits give low values 1.01 | S. cerevisiae deletion strains, locus YOR231W, strain MKK1, hits give low values 1.01 | S. cerevisiae deletion strains, locus YOR265W, strain rbl2, hits give low values 1.01 | S. cerevisiae deletion strains, locus YOR270C, strain vph1, hits give low values 1.02 | S. cerevisiae deletion strains, locus YOR290C, strain snf2, hits give low values 1.02 | S. cerevisiae deletion strains, locus YOR316C, strain cot1, hits give low values 1.01 | S. cerevisiae deletion strains, locus YPL051W, strain arl3, hits give low values 1.01 | S. cerevisiae deletion strains, locus YPL055C, strain LGE1, hits give low values 1.05 | S. cerevisiae deletion strains, locus YPL078C, strain atp4, hits give low values 1.01 | S. cerevisiae deletion strains, locus YPL106C, strain sse1, hits give low values 1.04 | S. cerevisiae deletion strains, locus YPL240C, strain hsp82, hits give low values 1.02 | S. cerevisiae deletion strains, locus YPL241C, strain CIN2, hits give low values 1.01 | S. cerevisiae deletion strains, locus YPL256C, strain CLN2, hits give low values 0.98 | S. cerevisiae deletion strains, locus YPR119W, strain clb2, hits give low values 1 | S. cerevisiae deletion strains, locus YPR141C, strain kar3, hits give low values 1.02 | S. cerevisiae deletion strains, locus YPR163C, strain tif3, hits give low values 1.02 | S. cerevisiae deletion strains, locus YPR167C, strain met16, hits give low values 1.01 | S. cerevisiae deletion strains, strain wtn01, hits give low values 1.04 | S. cerevisiae strains, strain wild type, hits give low values 1
